# ChEMBL document CHEMBL3988442, “University of Dundee, Small-Polar-MMV Screening Library” (2021)
# About 13,000 (27%) of roughly 48,000 compounds showed an effect of 50% or more. This is one part of the list.
# Tested on: Wolbachia pipientis
# Assay: Anti-Wolbachia Cell-Based Screen
# Format: functional
# Design: scale not given: in the data most compounds retested in dose-response had high values
# Conditions: 5 µM
row,SMILES,Percent Effect
1,Cc1noc(NS(=O)(=O)c2ccc(Cl)s2)c1C,-16.85%
2,Cn1cc(S(=O)(=O)NCC(C)(O)c2ccsc2)cn1 (stereo unspecified),76.2%
3,CCc1noc(CS(=O)(=O)CC(=O)N2c3ccccc3CC2C)n1 (stereo unspecified),1.089%
4,Cc1ccc(N2C[C@H]3CCC[C@@H](CN(C)C)[C@H]3C2)nn1.O=C(O)C(F)(F)F,-2.322%
5,Cc1ccc(S(=O)(=O)N2CCCCC(N3CCN(C)CC3)C2)cc1F (stereo unspecified),-10.96%
6,COCCNc1ncc(-c2onc(C)c2C)c(-c2ccco2)n1,94.53%
7,CN1CCN(C[C@@H]2CN(Cc3c(Cl)cncc3Cl)C[C@@H]2CO)CC1,-1.243%
8,CCn1nnc2c1C(COCCN(C)C)CN(Cc1ccco1)C2.O=C(O)C(F)(F)F.O=C(O)C(F)(F)F (stereo unspecified),92.71%
9,O=C(CCNC(=O)C1CCCC1)NCc1cccnc1-n1cncn1,-1.584%
10,CC(C)c1nc(C2CCCN2CC(=O)Nc2ccc(Cl)cn2)no1 (stereo unspecified),-4.076%
11,CCc1ncncc1C(=O)N1CCN(Cc2ccco2)CC1,2.127%
12,C[C@H]1CN(CC2CCOCC2)C[C@@]12CCN(Cc1cccnc1)C2=O.O=C(O)C(F)(F)F.O=C(O)C(F)(F)F,107.6%
13,CC(C)(C)[S+]([O-])CCNC(=O)c1ccc(Cl)c2cccnc12 (stereo unspecified),-0.5335%
14,CN(C)C[C@@H]1CCC[C@@H]2CN(c3nccc(C(F)(F)F)n3)C[C@@H]21.O=C(O)C(F)(F)F,-9.332%
15,CCc1cnc(CN(C)C(=O)NC2CCN(C)C2=O)s1 (stereo unspecified),1.007%
16,CCC(NC(=O)C1CCN(S(C)(=O)=O)CC1)c1ccc(OC)c(C)c1 (stereo unspecified),-3.123%
17,CN(C)S(=O)(=O)c1ccc(CN2CCCC2c2ccc[nH]2)o1 (stereo unspecified),-2.919%
18,OCCN(Cc1cccnc1)c1ncc(Br)cn1,-8.725%
19,CNS(=O)(=O)c1ccc(CN2CCCN(CC(C)C)CC2)cc1,8.265%
20,CCCS(=O)(=O)N1C[C@H]2OC(=O)N(CCc3cccc(Cl)c3)[C@H]2C1,-3.172%
21,COc1cccc(CN2CCN(CC(C)C)C(=O)C2C)c1O (stereo unspecified),-13.51%
22,CN(Cc1ccsc1)C(=O)Cn1c(CS(C)(=O)=O)nc2ccccc21,150.1%
23,O=C(NCc1ccccn1)[C@@]12CCO[C@@H]1CCN(Cc1ccccn1)C2.O=C(O)C(F)(F)F.O=C(O)C(F)(F)F.O=C(O)C(F)(F)F,100.7%
24,Cc1ccc(C(=O)N2CCc3ncc(Cn4cccn4)n3CC2)cn1,106.9%

row,SMILES,Percent Effect
1,CCc1noc(CNc2ccc(C(=O)N3CCCC(C)C3)cc2C)n1 (stereo unspecified),-0.296%
2,NCCn1cc(C(=O)NCc2ccccc2Cn2cccn2)nn1,-26.32%
3,COc1cn(-c2ccccc2)nc1C(=O)NCCCN1CCCC(C)C1 (stereo unspecified),0.4079%
4,CCS(=O)(=O)N1CCOC2(CCCN(c3ncc(F)cn3)C2)C1 (stereo unspecified),-5.745%
5,COCCN1CCC(CN(C)c2nc3c(s2)c(C)nn3C)CC1,20.85%
6,CC(C)(C)OC(=O)NC(C)(C)c1noc(CSc2nncs2)n1,7.03%
7,Cc1cnc(CN2CCCC(c3nc4ccccc4n3C(C)C)C2)o1 (stereo unspecified),-8.983%
8,CN1CCN(C(=O)c2ccnc(N3CCOC(C(F)(F)F)C3)c2)CC1 (stereo unspecified),130.4%
9,CN1CCC(NC(=O)NCc2csc(Br)c2)CC1,-1.868%
10,CC(C)Cc1cc(NC(=O)c2ccc[nH]2)n(C)n1,5.511%
11,Cc1cc(C)n(C2CN(C(=O)Cn3c(=O)c(C)nc4ccccc43)C2)n1,-1.32%
12,COCC1CN(Cc2ccoc2)Cc2cn(CC3CCOCC3)nc21 (stereo unspecified),-9.673%
13,COc1ncccc1NC(=O)C1CCN(S(C)(=O)=O)CC1,9.079%
14,Cc1nn(C)c(N(C)C)c1CNCCC(=O)NC1CCCC1,122.8%
15,COC[C@]12COC[C@H]1CN(Cc1ccc3c(c1)OCO3)C2.O=C(O)C(F)(F)F,110.8%
16,O=C(Nc1nc2c(s1)CCC2)NC1CCCC1,91.02%
17,CN(C)Cc1nnc(C2CCCN(c3nc(C(N)=O)cs3)C2)n1C (stereo unspecified),10.64%
18,COc1cc2nc(C)n(CC(=O)NCCCN(C)C)c(=O)c2cc1OC,20.74%
19,c1ncn(CC2CN(CC3CCCCC3)CCO2)n1 (stereo unspecified),107.8%
20,CN1CC[C@H](c2ccccc2)[C@@H]2[C@H]1CCCCN2C(=O)c1cnccn1,-5.726%
21,CC(C)N1CCC(Cc2cnc(-c3cccc(C(=O)O)c3)cn2)C1 (stereo unspecified),-8.094%
22,CCc1nc(C)sc1CN1C[C@@H](C)[C@@](C)(O)C1,98.2%
23,COC1CCN(S(=O)(=O)N2CC[C@@](O)(C3CCC3)[C@H](C)C2)CC1,-8.21%
24,Cn1cc(-c2ccnc(NCC3CCCCO3)n2)cn1 (stereo unspecified),-0.1287%

row,SMILES,Percent Effect
1,CN1CCN(C(=O)c2csnn2)c2ccccc21,10.7%
2,CC[C@@]1(O)CCN(C(=O)c2ccc(OC(F)F)cc2)C[C@H]1O,-4.955%
3,COc1cccc2c1OCC(NC(=O)NCCC(N)=O)C2 (stereo unspecified),107.1%
4,O=C(CCc1cn[nH]c1)N1C[C@@H](CN2CCCCCC2)[C@@H](CO)C1,3.932%
5,CC1=NN(c2ccc(C(=O)OCCNC(=O)c3ccncc3)cc2)CC1,6.071%
6,CN(Cc1nnc(C2CC2)n1C)C1CCN(Cc2ccc(F)cc2)C1 (stereo unspecified),5.91%
7,NS(=O)(=O)NCC1(c2ccccc2Br)CC1,-0.7264%
8,Cc1csc(C2CCCN(C(=O)c3cnc4n[nH]c(C)c4c3)C2)n1 (stereo unspecified),-1.582%
9,CCc1nc(CC(=O)N2CCOCC2c2ncon2)cs1 (stereo unspecified),-4.331%
10,CCn1[nH]c(C)c2c(C(F)(F)F)cc(=O)nc1-2,-15.52%
11,CCc1noc(CN2CCCC(Cn3nc(C)nc3C)C2)n1 (stereo unspecified),134.9%
12,Cn1ccnc1CN(CCO)C(=O)c1cnc2ccccc2c1,-19.73%
13,O=C1OCCN1CC(=O)N1C[C@H]2CC[C@@H]1CN(C(=O)c1cccnc1)C2,-9%
14,COCC(=O)N1CCN(C(C)c2ncc(-c3ccccc3)o2)CC1 (stereo unspecified),108.5%
15,COC[C@@H]1CCC[C@@]12CN(C(=O)N(C)C)CCO2,101.2%
16,Cc1ccc(N2CC3(CCN(S(=O)(=O)C4CC4)C3)C2)nn1,-11.71%
17,OCCC1CN(c2ncnc3[nH]cnc23)CCN1Cc1cccs1 (stereo unspecified),9.965%
18,Cc1noc(C)c1CCCNC(=O)C1CCN(C(C)C)CC1,1.059%
19,CC(C)(C)CC(=O)N1CC[C@@H](CC(=O)O)[C@@H](CCN2CCCCC2)C1,-5.604%
20,O=C(NC1CCN(C(=O)C2CCCCC2)C1)c1ccncc1Cl (stereo unspecified),79.99%
21,O=C(NCc1cc2n(n1)CCCNC2)C1(c2ccc(Cl)cc2)CCC1,14.56%
22,Cc1nn(C)c(Cl)c1C1CCCN1CCc1ccccn1 (stereo unspecified),5.429%
23,Cn1ccc(C(=O)NC2CCC23CCN(Cc2ccc(F)cc2)CC3)c1.O=C(O)C(F)(F)F (stereo unspecified),104.6%
24,O=C(O)COc1ccc(Cl)cc1CN1CCC2(CCNCC2)CC1,-7.41%

row,SMILES,Percent Effect
1,CN(CC1CCCCO1)S(=O)(=O)c1cccc(C(=O)N2CCOCC2)c1 (stereo unspecified),99.86%
2,Cc1cccc(-c2nccnc2C2CCCN(C)C2)c1C (stereo unspecified),89.85%
3,Cc1cnn(CC2CCCN2CC(=O)N(C)Cc2cnn(C)c2)c1 (stereo unspecified),-0.6585%
4,O=C(c1cccnc1N1CCOC(c2ccc(Cl)cc2)C1)N1CCCC1 (stereo unspecified),19.68%
5,O=C(c1csnn1)N1CCc2ccccc21,9.308%
6,CC(NCCCC#N)c1ccc(-c2ccncc2)cc1 (stereo unspecified),-12.76%
7,CN(C)C(=O)CN1CCC2(CC1)CC(=O)c1ccc3ccccc3c1O2,109.8%
8,Cc1cccc(C)c1OC1CN(C(=O)C2CCCN(C(=O)N(C)C)C2)C1 (stereo unspecified),-13.19%
9,CCCS(=O)(=O)N1CC(=O)N(CCCc2ccccc2)CC(O)C1 (stereo unspecified),106.2%
10,CN(C)Cc1nc2c(o1)CN(C(=O)NCc1cccc(F)c1)C2.O=C(O)C(F)(F)F,-9.503%
11,CN1CCN(Cc2noc(-c3cc(-c4ccc(F)cc4)n[nH]3)n2)CC1,-13.75%
12,CN(C)CCN(Cc1ccccc1)C(=O)CN1CCCNC1=O,-13.77%
13,O=C(NCc1cccnc1N1CCCCC1)c1ccc2[nH]nnc2c1,79.06%
14,CCNc1cc2c(nn1)CCN(C(=O)c1ccnc(N(C)C)c1)C2,-3.48%
15,O=C(CCN1CCCN(c2nccs2)CC1)NCC1CCCCC1,-7.888%
16,CCN(C(=O)CN(Cc1cccc(O)c1)C1CCC(O)CC1)C1CC1 (stereo unspecified),5.971%
17,Cn1cccc1-c1cc(C(=O)N2CCCC2c2cccnc2)[nH]n1 (stereo unspecified),-7.739%
18,CCOc1ccc(Cl)c(C(=O)NC(C)C(N)=O)n1 (stereo unspecified),-12.05%
19,Cc1cc(C(=O)Nc2cnn(CC(=O)NC3CCCC3)c2)c(C)s1,2.888%
20,CCN(C)CC1CCN(C(=O)NCCC2Cc3ccccc3C2)C1 (stereo unspecified),-23.1%
21,O=C(c1cnc(O)cn1)N1C[C@@H]2CC[C@H](C1)N(Cc1ccccc1)C2,93.73%
22,O=C(O)C(F)(F)F.O=C(c1ccoc1)N1CCCC2(CCC(=O)N2Cc2cccnc2)C1 (stereo unspecified),-3.168%
23,CCNC(=O)CNS(=O)(=O)Cc1cc(-c2ccccc2)no1,-10.1%
24,O=C(C1CCCS1)N1CCOc2cccc(F)c21 (stereo unspecified),-0.5094%
